PostGolgi yeast: growth inhibition of a yeast mutant, post-Golgi transport screen; post-Golgi transport phenotypic cell assay; inhibition, % at 10 µM; hit rate 0.9% among 98,000; AID 739;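 also: yeast cells grown in 1536-well plates; yeast grown about 18 h at 30C before absorbance read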
Cav32 inh: inhibitors of human Cav3.2 T-type calcium channel. Cav3.2-expressing cells, Fluo-4 calcium fluorescence FDSS; stronger effect = lower value. hit rate 4% among 100,000. B-score at 10 µM. O95180. AID 449739;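 active = single-dose well whose peak fluorescence ratio is a statistical outlier from its plate by either plate-standardised score or position-corrected B-score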
PostGolgi ctrl: growth of the yeast control strain, post-Golgi counter-screen | hit rate 5% among 98,000 | inhibition, % at 10 µM | efflux-deficient yeast background strain, growth absorbance A615, 16 h | AID 738
Smad3 inh: Smad3 (human) transcription factor binding inhibition | inhibition, % at 25 µM | TR-FRET Smad3/Dy647-FoxH1 peptide binding, europium anti-His | hit rate 0.29% among 88,000 | P84022;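 active = compounds that reduce the energy-transfer binding signal between the protein and its labelled peptide by more than half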;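 also: 0% = Smad3 plus labelled peptide maximal FRET and 100% = peptide-only background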
hDAT+cocaine: changed human dopamine transporter uptake under cocaine IC80; AID 449768; B-score at 10 µM; hit rate 1.3% among 110,000; LLC-PK1 hDAT cells, [14C]-dopamine uptake with cocaine IC80; actives deviate in either direction; Q01959;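 active = Z score or B-score, a plate-position-corrected score, falls beyond the plate's 99.7% confidence bounds, in either direction; inactive = both scores lie inside the 99.7% bounds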;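 also: scored against the spread of the other compound wells on the same plate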
Target sequence (Q01959 whole entry, looked up): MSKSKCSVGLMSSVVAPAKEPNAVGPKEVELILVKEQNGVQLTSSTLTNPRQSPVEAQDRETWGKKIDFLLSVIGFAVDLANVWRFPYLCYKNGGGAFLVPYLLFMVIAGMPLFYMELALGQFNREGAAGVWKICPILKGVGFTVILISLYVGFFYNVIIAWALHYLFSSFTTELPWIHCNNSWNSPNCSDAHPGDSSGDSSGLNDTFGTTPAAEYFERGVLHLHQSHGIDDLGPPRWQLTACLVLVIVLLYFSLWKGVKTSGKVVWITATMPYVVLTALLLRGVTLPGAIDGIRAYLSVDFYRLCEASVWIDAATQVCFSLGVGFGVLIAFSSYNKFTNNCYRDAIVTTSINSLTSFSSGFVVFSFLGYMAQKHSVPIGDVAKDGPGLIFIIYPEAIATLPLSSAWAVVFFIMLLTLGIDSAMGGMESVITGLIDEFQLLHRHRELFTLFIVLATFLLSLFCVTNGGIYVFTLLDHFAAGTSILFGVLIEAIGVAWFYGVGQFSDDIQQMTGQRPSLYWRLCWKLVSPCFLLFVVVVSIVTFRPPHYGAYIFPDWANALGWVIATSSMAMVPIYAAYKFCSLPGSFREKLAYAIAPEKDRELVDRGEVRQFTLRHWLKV
TNAP act DEA: activators of human TNAP at intermediate phosphate acceptor. purified TNAP, CDP-star luminescence, 100 mM DEA, 30 min; stronger effect = higher value; scale: 0 levamisole-inhibited, 1 vehicle-only enzyme. activation factor at 20 µM. 64,000 tested, under 10 active. AID 813;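 active = activation factor of at least 2 at 20 µM, relative to controls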
An asterisk follows results filed as active; · = not tested or not shown. Hits are enriched below; roughly 8.7% of the tested compounds scored in any of these assays. Rule as the data show it, unless noted: active = inhibition above about 30%; inactive = the rest.

SMILES	PostGolgi yeast	Cav32 inh	PostGolgi ctrl	Smad3 inh	hDAT+cocaine	TNAP act DEA
CCN(CC(O)Cn1c2ccccc2c2ccccc21)S(=O)(=O)c1ccc(C)cc1 (stereo not given)	-3.0	-4.23	54.8*	14.3	0.458	·
CN1CCN(CC#CC2(O)CCCCC2)CC1	-2.2	0.299	3.2	-1.6	0.0883	0.9
CCOCCCn1cnc2c(c1=O)c1nc3ccccc3nc1n2-c1ccccc1	-6.2	1.26	8.2	7.9	0.541	0.9
O=C(c1ccco1)N1CCN(C(=O)c2cccs2)CC1	-0.8	-1.29	1.2	7.4	-0.486	·
CCC(C)c1ccc2oc(-c3ccc(NC(=O)Cn4cnc5c(=O)n(C)c(=O)n(C)c54)cc3)nc2c1 (stereo not given)	-16.5	-0.763	75.9*	5.7	0.301	0.9
O=C(NCCCn1ccnc1)Nc1cccc(Cl)c1	7.0	0.24	35.7*	-7.1	0.0693	0.9
CC1CCN(S(=O)(=O)c2ccc(NC(=O)Cc3ccccc3)cc2)CC1	-5.8	-5.92*	38.6*	13.9	0.568	·
O=S(=O)(c1cccc2nsnc12)N1CCCC1	1.6	0.726	2.9	-14.1	-0.782	0.9
Nc1cc(-c2cccc(F)c2)nn1S(=O)(=O)c1cccc2nsnc12	15.8	-5.23*	-0.5	0.6	0.175	0.8
CCCC(=O)Nc1nnc(SCC(=O)NCc2cccs2)s1	0.8	0.862	-0.7	1.9	-0.516	·
c1ccc(Nc2nc(N3CCOCC3)nc(N3CCOCC3)n2)cc1	4.3	·	32.2*	·	-0.18	0.9
CCc1ccccc1NC(=O)c1cc2ncc(Br)cn2n1	8.3	0.418	13.4	12.6	0.962	·
O=C(Nc1nc2ccc(Cl)cc2s1)c1ccc(Br)o1	0.5	-3.57*	7.5	·	-1.32	0.9
CCOC(=O)c1ccc(NC(=O)CC2COc3ccccc3O2)cc1 (stereo not given)	3.9	·	31.9*	8.6	-0.837	0.9
CCC(C)NC(=O)CCC(=O)Nc1ccc2nc(N3CCOCC3)cc(C)c2c1 (stereo not given)	4.3	2.01	5.4	8.2	0.333	1
O=C(NCc1ccco1)c1ccccc1NS(=O)(=O)c1ccc(Br)s1	4.5	-6.14*	20.1	3.7	-0.827	·
Cc1ccc(C(=O)NCCSc2ccccc2)cc1S(=O)(=O)Nc1ccccc1	-8.6	-5.8*	8.1	·	1.3	·
COc1ccc(-c2cc(C(=O)N3CCN(C(c4ccccc4)c4ccccc4)CC3)no2)cc1OC	10.5	-6.3*	1.8	·	0.732	0.9
Cc1ccc(C)c(N2CCN(C(=O)CCCn3c(=S)[nH]c4cc5c(cc4c3=O)OCO5)CC2)c1	-0.2	-8.56*	26.9	-0.8	0.125	0.9
COc1ccccc1C(c1nnnn1Cc1ccccc1)N1CCN(c2nc3ccccc3s2)CC1 (stereo not given)	5.2	-4.22*	6.8	3.2	-0.236	0.9
O=S(=O)(Nc1ccc2c(c1)CCC2)c1cccs1	-10.8	-5.58*	15.4	-3.7	0.302	0.9
CCN1CCCC1CNC(=O)COc1cc(=O)n(C)c2ccccc12 (stereo not given)	-1.3	-0.000762	0.3	-3.6	-0.239	1
O=C(Cn1nnc(-c2ccc(Cl)cc2)n1)NC1CCN(Cc2ccccc2)CC1	-8.3	-5.91*	16.9	-1.6	0.13	1
COC(=O)c1sccc1NC(=O)CSc1ccccc1NS(=O)(=O)c1ccc(Cl)cc1	21.0	-6.05*	22.2	·	-0.0153	·
CCOC(=O)C1=C(CSc2nc(C)cc(C)c2C#N)OC(N)=C(C#N)C1c1ccccc1 (stereo not given)	-6.5	-5.46*	15.0	1.7	0.272	·
SMILES	PostGolgi yeast	Cav32 inh	PostGolgi ctrl	Smad3 inh	hDAT+cocaine	TNAP act DEA
CCOC(=O)COc1ccc(-c2nnc(-c3ccccc3)o2)cc1	-12.9	-1.36	4.3	5.0	-1.03	1
Cc1ccc(C(=O)Cn2nnc3c(sc4nc5c(c(-c6ccccc6)c43)CCC5)c2=O)cc1	-0.5	-1.74	-2.5	·	0.202	·
COC(=O)c1nnc(-c2ccccc2)nc1OC	-0.1	0.0305	-8.3	·	-0.833	·
O=C(O)/C=C(/CC(=O)O)C(=O)O	·	·	·	14.3	·	·
CCC(=O)N(Cc1cccs1)C1CCOC(C)(C)C1 (stereo not given)	-1.4	0.507	2.7	5.1	-0.00316	0.9
Cc1cccc(N(C)S(=O)(=O)c2cccc3nsnc23)c1	15.2	-0.0625	11.6	7.3	0.0384	0.9
CC1CCN(S(=O)(=O)c2ccc(NC(=O)CCN3C(=O)c4ccccc4C3=O)cc2)CC1	83.4*	-2.46	5.8	7.3	0.421	·
CNC(=O)c1sccc1SCc1ccc(Cl)cc1Cl	-6.8	-2.35	21.8	7.1	-0.576	·
CSCCC(NS(=O)(=O)c1ccc(Cl)cc1)C(=O)OCC(=O)NC1CCCCC1 (stereo not given)	-1.8	-3.28	24.7	·	3.17*	·

Source: PubChem BioAssay
